{"source": "ChEMBL document CHEMBL3433997", "about": "“St. Jude Leishmania screening dataset” (2016)"}
{"target": "Solute carrier family 2, facilitated glucose transporter member 1 (Homo sapiens) (UniProt P11166)", "sequence (P11166 whole entry)": "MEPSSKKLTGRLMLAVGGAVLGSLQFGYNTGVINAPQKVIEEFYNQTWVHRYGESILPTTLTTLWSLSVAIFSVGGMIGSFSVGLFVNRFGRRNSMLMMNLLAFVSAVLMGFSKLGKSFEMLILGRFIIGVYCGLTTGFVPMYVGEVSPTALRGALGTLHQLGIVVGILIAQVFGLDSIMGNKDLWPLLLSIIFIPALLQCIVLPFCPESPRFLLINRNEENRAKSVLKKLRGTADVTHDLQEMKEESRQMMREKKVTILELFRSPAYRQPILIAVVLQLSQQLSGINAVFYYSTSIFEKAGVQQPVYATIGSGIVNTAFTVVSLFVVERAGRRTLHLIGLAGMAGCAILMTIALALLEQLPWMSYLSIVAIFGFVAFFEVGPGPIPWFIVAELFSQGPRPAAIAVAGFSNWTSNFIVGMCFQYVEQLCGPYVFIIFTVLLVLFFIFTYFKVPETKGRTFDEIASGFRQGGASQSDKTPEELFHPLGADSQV", "experiment": "ST_JUDE_LEISH: Cytotoxicity at 2uM final concentration against transgenic Leishmania Mexicana promastigotes LmGLUT1 that are glucose transport deficient and complemented with the human glucose transporter GLUT1. Activity is measured by DNA content using SYBR green in vitro", "format": "functional", "units": {"inhibition": "%"}}
{"molecule": "CCC1CN2CCc3c([nH]c4ccccc34)C2CC1CC1=NCCc2c1[nH]c1ccccc21", "note": "(stereo not given)", "inhibition": 1.78}
{"molecule": "O=C(/C=C/c1ccc(C(F)(F)F)cc1)N1CCc2cc3nccc(N4CCN5CCC[C@H]5C4)c3cc21", "inhibition": 1.68}
{"molecule": "NC(=O)c1ccsc1NC(=O)CNC(c1ccccc1)c1ccc(Cl)cc1", "note": "(stereo not given)", "inhibition": 6.13}
{"molecule": "CCCC(=O)NC(c1cccs1)c1cc(Cl)c2cccnc2c1O", "note": "(stereo not given)", "inhibition": 0.53}
{"molecule": "CCc1c(CCNCCCCCCNCCc2ccc(OC)c(OC)c2C)ccc(OC)c1OC", "inhibition": 10.2}
{"molecule": "CS(=O)(=O)NCCCNCc1cccc(-c2ccc(-c3nc4cc(C(F)(F)F)ccc4[nH]3)cc2)c1", "inhibition": 7.6}
{"molecule": "COc1cc2c(cc1O)[C@@H]1[C@H](O)[C@@H](O)C=C3CCN(C2)[C@H]31", "inhibition": 4.04}
{"molecule": "Cc1cc(=O)c(-c2ccc(Oc3ccc(C(F)(F)F)cc3)cc2)c(C)n1O", "inhibition": -1.23}
{"molecule": "CCNc1cc(C(=O)N[C@@H](Cc2ccccc2)[C@H](O)CNCc2cccc(OC)c2C)cc(N2CCCCS2(=O)=O)c1", "inhibition": 1.82}
{"molecule": "CCN1CCN(c2ccc(Nc3c4ccccc4nc4ccccc34)cc2)CC1", "inhibition": 7.35}
{"molecule": "COc1ccc(C(=O)CCC(=O)N(CCSC(C)(C)C)Cc2ccc(-c3ccc(CNCCc4ccc(S(C)(=O)=O)cc4)cn3)cc2)cc1F", "inhibition": 10.4}
{"molecule": "Cc1cc(C)c(-c2n[nH]c3c2C(c2cccc(Cl)c2)N(Cc2ccco2)C3=O)c(O)c1", "note": "(stereo not given)", "inhibition": 1.7}
{"molecule": "O=C(NCCNc1ccnc(NCc2ccc(F)cc2)n1)c1cc2ccccc2s1", "inhibition": 4.76}
{"molecule": "COc1ccc2nc(N)nc(C)c2c1", "inhibition": 4.18}
{"molecule": "CCCn1cc2c(ccc3nc(N)nc(N)c32)n1", "inhibition": 0.63}
